Results filed as inconclusive are left out. A call without a number means that no potency is given here. Activity calls are given as the source filed them. The call rests on the fitted dose curve; in most records, active means well fitted curve in the direction sought with a large enough effect in the repeat runs; inconclusive means weak or mixed curves; inactive means no such curve, though single readings can be large; an effect the other way counts as inactive or inconclusive.
assay: A CellTox Green Cytotoxicity Assay to monitor cytotoxicity in HEK293 cells - 8 hour (AID 1224884); conditions: CellTox Green fluorescence; series mostly up to 76.8 µM; further: nearly all actives have a fitted effect of over 35% in size
Outline: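 Fluorescence from a DNA-binding dye excluded by viable cells was measured repeatedly in the same HEK293 wells (600 cells/well) during continuous compound exposure at 37 C. Each assay gives one read point: 0, 8, 16, 24, 32 or 40 h.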
Potency means the concentration at half of the fitted maximal effect.

| Structure (SMILES) | Potency | cytotoxicity increase |
| --- | --- | --- |
| CC(CCO)CCc1ccccc1 (stereo not drawn) | inactive |  |
| CSc1ccc(Oc2ccc(S(N)(=O)=O)cc2CN(C)C)cc1C | inactive |  |
| Cc1nccn1-c1ccc(Sc2cccc(C3(C(N)=O)CCOCC3)c2)cc1 | inactive |  |
| ON(Cc1ccccc1)Cc1ccccc1 | inactive |  |
| CC(C)CCCCCOC(=O)CCCCC(=O)OCCCCCC(C)C | inactive |  |
| C[Si]1(C)O[Si](C)(C)O[Si](C)(C)O1 | inactive |  |
| CCCCN(CCCC)CCCOC(=O)c1ccc(N)cc1 | inactive |  |
| CCN(CC)CCNC(=O)c1ccc(NC(C)=O)cc1 | inactive |  |
| CC(C)CCCCCCOC(=O)CCCCC(=O)OCCCCCCC(C)C | inactive |  |
| C/C(=N/NC(=O)c1ccncc1)C(=O)O | inactive |  |
| Nc1c(I)cc(I)c(C(=O)N(CCC(=O)O)c2ccccc2)c1I | inactive |  |
| CCCCCCCCCCCCCCC[C@H](O)[C@@H](N)CO | 23.9 µM (active) |  |
| O=C(C(=O)c1ccccc1)c1ccccc1 | inactive |  |
| Cc1ccc(/C=N/n2c(-c3ccccc3)csc2=S)cc1 | inactive |  |
| Cc1occc1C(=O)Nc1ccc(C(=O)N2CCC(F)(F)/C(=C\C(=O)N3CCC(N4CCCCC4)CC3)c3ccccc32)cc1 | inactive |  |
| CC[C@H](NC(=O)c1cc(F)ccc1NS(=O)(=O)c1cccc2cccnc12)c1ccccc1 | inactive |  |
| O=C(OCCOCCO)c1ccccc1Nc1cccc(C(F)(F)F)c1 | inactive |  |
| CC(=O)Oc1ccc(C(=C2CCCCC2)c2ccc(OC(C)=O)cc2)cc1 | inactive |  |
| COCC(O)CO (stereo not drawn) | inactive |  |
| CC(C)c1nnc2ccc(-c3ocnc3-c3cc(F)ccc3F)cn12 | inactive |  |

| Structure (SMILES) | Potency | cytotoxicity increase |
| --- | --- | --- |
| O=C(CCCCCCCCC#CI)Oc1ccccc1 | inactive |  |
| Cc1ccc(S)cc1 | inactive |  |
| CO[Si](C)(OC)OC | inactive |  |
| CC(C)(C)C(=O)C(Oc1ccc(Cl)cc1)n1ccnc1 (stereo not drawn) | inactive |  |
| c1cnc2c(n1)CCCC2 | 43.6 µM (active) |  |
| c1cc[c]([Bi]([c]2ccccc2)[c]2ccccc2)cc1 | inactive |  |
| CC1CN(c2cc3c(cc2F)c(=O)c(C(=O)O)cn3-c2ccc(F)cc2F)CCN1 (stereo not drawn) |  | 1.21% [at 6.97 µM] (inactive) |
| COC(=O)Nc1nc2ccc(C(=O)c3cccs3)cc2[nH]1 | inactive |  |
| COc1cc2c(cc1OC)-c1cc(=Nc3c(C)cc(C)cc3C)n(C)c(=O)n1CC2 | inactive |  |
| COc1cc2c(N3CCN(C(=O)Nc4ccc(OC(C)C)cc4)CC3)ncnc2cc1OCCCN1CCCCC1 | inactive |  |
| OC/C(Br)=C(\Br)CO | inactive |  |
| Cc1nc2ccccn2c(=O)c1CCN1CCC(C(=O)c2ccc(F)cc2)CC1 | inactive |  |
| NC(=O)N(O)[C@@H]1C=C[C@H](Oc2cccc(Oc3ccc(F)cc3)c2)C1 | inactive |  |
| CCc1c2c(nc3ccc(OC(=O)N4CCC(N5CCCCC5)CC4)cc13)-c1cc3c(c(=O)n1C2)COC(=O)[C@]3(O)CC | inactive |  |
| CCc1cccc(N(C)C(N)=Nc2cccc3ccccc23)c1 | inactive |  |
| NC(=O)Nc1ccc(Cl)cc1 | inactive |  |
| CN(C(=O)C(Cl)Cl)c1ccc(OC(=O)c2ccco2)cc1 | inactive |  |
| C/C=C/C=C/CCCCCCCO | inactive |  |
| O=Cc1c(Cl)cccc1Cl | inactive |  |
| O=C(NCCCN1CCOCC1)c1ccc(Cl)cc1 | inactive |  |

assay: qHTS RealTime-Glo MT Cell Viability Assay in HepG2 cells - 16 hour (AID 1224885); conditions: RealTime-Glo luminescence; series mostly up to 76.8 µM; further: nearly all actives have a fitted effect of over 50% in size
Outline: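 Compound treatment began 5 h after plating HepG2 cells (600/well) with NanoLuc luciferase and prosubstrate. Plates stayed at 37 C for 40 h; luminescence was captured at six time points, 0 h through 40 h.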

| Structure (SMILES) | Potency | activity change, negative = cytotoxic |
| --- | --- | --- |
| CC(CCO)CCc1ccccc1 (stereo not drawn) | inactive |  |
| CSc1ccc(Oc2ccc(S(N)(=O)=O)cc2CN(C)C)cc1C | inactive |  |
| ON(Cc1ccccc1)Cc1ccccc1 | inactive |  |
| CC(C)CCCCCOC(=O)CCCCC(=O)OCCCCCC(C)C | inactive |  |
| C[Si]1(C)O[Si](C)(C)O[Si](C)(C)O1 | inactive |  |
| CCCCN(CCCC)CCCOC(=O)c1ccc(N)cc1 | inactive |  |
| CCN(CC)CCNC(=O)c1ccc(NC(C)=O)cc1 | inactive |  |
| CC(C)CCCCCCOC(=O)CCCCC(=O)OCCCCCCC(C)C | inactive |  |
| C/C(=N/NC(=O)c1ccncc1)C(=O)O | inactive |  |
| Nc1c(I)cc(I)c(C(=O)N(CCC(=O)O)c2ccccc2)c1I | inactive |  |
| O=C(C(=O)c1ccccc1)c1ccccc1 | inactive |  |
| Cc1ccc(/C=N/n2c(-c3ccccc3)csc2=S)cc1 | inactive |  |
| Cc1occc1C(=O)Nc1ccc(C(=O)N2CCC(F)(F)/C(=C\C(=O)N3CCC(N4CCCCC4)CC3)c3ccccc32)cc1 | inactive |  |
| CC[C@H](NC(=O)c1cc(F)ccc1NS(=O)(=O)c1cccc2cccnc12)c1ccccc1 | 46.3 µM (active) |  |
| O=C(OCCOCCO)c1ccccc1Nc1cccc(C(F)(F)F)c1 | inactive |  |
| CC(=O)Oc1ccc(C(=C2CCCCC2)c2ccc(OC(C)=O)cc2)cc1 | inactive |  |
| COCC(O)CO (stereo not drawn) | inactive |  |
| CC(C)c1nnc2ccc(-c3ocnc3-c3cc(F)ccc3F)cn12 | inactive |  |
| O=C(CCCCCCCCC#CI)Oc1ccccc1 | 15.1 µM (active) |  |

| Structure (SMILES) | Potency | activity change, negative = cytotoxic |
| --- | --- | --- |
| Cc1ccc(S)cc1 | inactive |  |
| CO[Si](C)(OC)OC | inactive |  |
| CC(C)(C)C(=O)C(Oc1ccc(Cl)cc1)n1ccnc1 (stereo not drawn) | inactive |  |
| c1cnc2c(n1)CCCC2 | inactive |  |
| c1cc[c]([Bi]([c]2ccccc2)[c]2ccccc2)cc1 | inactive |  |
| CC1CN(c2cc3c(cc2F)c(=O)c(C(=O)O)cn3-c2ccc(F)cc2F)CCN1 (stereo not drawn) |  | 2.01% [at 6.97 µM] (inactive) |
| COC(=O)Nc1nc2ccc(C(=O)c3cccs3)cc2[nH]1 | inactive |  |
| COc1cc2c(cc1OC)-c1cc(=Nc3c(C)cc(C)cc3C)n(C)c(=O)n1CC2 | inactive |  |
| COc1cc2c(N3CCN(C(=O)Nc4ccc(OC(C)C)cc4)CC3)ncnc2cc1OCCCN1CCCCC1 | inactive |  |
| OC/C(Br)=C(\Br)CO | inactive |  |
| Cc1nc2ccccn2c(=O)c1CCN1CCC(C(=O)c2ccc(F)cc2)CC1 | inactive |  |
| NC(=O)N(O)[C@@H]1C=C[C@H](Oc2cccc(Oc3ccc(F)cc3)c2)C1 | inactive |  |
| CCc1c2c(nc3ccc(OC(=O)N4CCC(N5CCCCC5)CC4)cc13)-c1cc3c(c(=O)n1C2)COC(=O)[C@]3(O)CC | inactive |  |
| CCc1cccc(N(C)C(N)=Nc2cccc3ccccc23)c1 | inactive |  |
| NC(=O)Nc1ccc(Cl)cc1 | inactive |  |
| CN(C(=O)C(Cl)Cl)c1ccc(OC(=O)c2ccco2)cc1 | inactive |  |
| C/C=C/C=C/CCCCCCCO | inactive |  |
| O=Cc1c(Cl)cccc1Cl | inactive |  |
| O=C(NCCCN1CCOCC1)c1ccc(Cl)cc1 | inactive |  |

From PubChem BioAssay (Tox21)
